An excerpt weighted towards active compounds, which were near 0.97% of everything screened.
UGM FP inh: Mtb UDP-galactopyranose mutase inhibition. purified UGM, fluorescence polarization probe displacement. actives 0.06% (n = 320,000). AID 504406. inhibition, % at 10 µM. P9WIQ1; in the data active = inhibition above about 10%, passing the limit was not always enough; inconclusive = no clear call, values can overlap the other calls
Target sequence (P9WIQ1 whole entry, looked up): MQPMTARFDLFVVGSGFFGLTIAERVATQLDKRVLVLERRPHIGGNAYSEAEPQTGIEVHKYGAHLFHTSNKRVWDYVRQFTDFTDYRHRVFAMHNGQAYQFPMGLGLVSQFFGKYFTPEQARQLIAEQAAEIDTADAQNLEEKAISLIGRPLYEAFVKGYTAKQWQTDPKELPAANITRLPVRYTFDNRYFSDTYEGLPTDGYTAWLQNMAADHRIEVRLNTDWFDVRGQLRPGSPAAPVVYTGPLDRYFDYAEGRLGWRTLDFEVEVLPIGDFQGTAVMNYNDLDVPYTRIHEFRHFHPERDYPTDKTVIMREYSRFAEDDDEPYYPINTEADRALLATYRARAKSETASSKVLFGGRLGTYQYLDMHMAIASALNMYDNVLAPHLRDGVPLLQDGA
Mtb bLac sens: beta-lactam sensitization of Mtb H37Rv; M. tuberculosis H37Rv growth with meropenem, percent inhibition; actives 0.27% (n = 330,000); AID 434955; inhibition, % at 25 µM;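 note: growth measured after seven days incubation then overnight dye step; 0% = bacteria only wells and 100% = bacteria with antibiotic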
RecA intein inh: inhibitors of M. tuberculosis RecA intein splicing; AID 2221; inhibition, % (concentration not given with the values); P9WHJ3; cell-free RecA intein splicing, fluorescence; actives 0.75% (n = 290,000); in the data active = inhibition above about 30%; inconclusive = no clear call, values can overlap the other calls;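 note: 0% = vehicle wells and 100% = reference inhibitor control wells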
MazF activator: MazEF (E. coli) toxin RNase activation; P0AE70; FAM/BHQ RNA-DNA oligo cleavage fluorescence, 5 h; activation, % at 20 µM; actives 0.32% (n = 350,000); in the data active = activation above about 50%
Target sequence (P0AE70 whole entry, looked up): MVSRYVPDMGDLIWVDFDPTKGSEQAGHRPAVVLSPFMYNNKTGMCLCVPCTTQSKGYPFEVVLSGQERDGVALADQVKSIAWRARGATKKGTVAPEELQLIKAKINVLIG
Rv3671c inh: inhibitors of M. tuberculosis serine protease Rv3671c | actives 0.048% (n = 320,000) | P9WHR9 | inhibition, % at 5.96 µM; in the data active = inhibition above about 38%;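 note: extracellular domain of Rv3671c used as enzyme; 0% = enzyme with DMSO and 100% = no enzyme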
TcdB inh: blocks C. difficile toxin B glycohydrolase activity. P18177. TcdB glycohydrolase enzymatic assay, plate reader. inhibition, % at 9.99 µM. actives 0.24% (n = 350,000). AID 652162; in the data active = inhibition above about 10%
GFP chromo cs: counter-screen GFP chromophore formation inhibition. shares compounds with RecA intein inh. cell-free GFP chromophore formation, fluorescence. EC50, µM. actives 83% (n = 2,100)
Starred values were filed as active, the others as inactive. Unless noted, the rule behind the calls is not given here.

O=C(C1CCC1)N1CC2(C1)[C@@H](c1ccccc1)[C@@H](CO)N2Cc1ccccc1F was read as TcdB inh 1.7.
For C[C@@H]1CN([C@@H](C)CO)S(=O)(=O)c2ccc(C#C[C@@H](C)O)cc2O[C@@H]1CN(C)C(=O)CC1CC1 the results were TcdB inh 0.1.
For CCOC(=O)c1c(CSC(=N)N)n(-c2ccc(C)cc2)c2cc(Br)c(OC(C)=O)cc12 the results were UGM FP inh -1.0, Mtb bLac sens 39.0, RecA intein inh 69.8*, MazF activator -35.5, Rv3671c inh -4.7 and GFP chromo cs 7.92*.
Cc1cccc(CS(=O)(=O)c2nnc([C@H](Cc3ccccc3)NC(=O)OC(C)(C)C)o2)c1 was read as UGM FP inh -1.7, Mtb bLac sens 13.2, RecA intein inh 36.4*, MazF activator -27.4, Rv3671c inh -22.2 and GFP chromo cs 10.9*.
For O=C(Cc1cc(=O)[nH][nH]1)N/N=C/C(Cl)=C/c1ccccc1 the results were UGM FP inh -1.3, Mtb bLac sens 2.3, RecA intein inh 81.3*, MazF activator 0.9, Rv3671c inh -27.3, TcdB inh 0.3 and GFP chromo cs 5.98*.
Screening O=Cc1[nH]c2ccccc2c1N(C(=O)CCl)c1ccc([N+](=O)[O-])cc1 returned UGM FP inh 0.7, Mtb bLac sens -1.8, RecA intein inh 1.1, MazF activator 0.1, Rv3671c inh 10.3 and TcdB inh -4.3.
CC(C)Oc1cccc(C(=O)C2CCCN(C(=O)c3csnn3)C2)c1 (configuration not stated) was read as UGM FP inh -3.8, Mtb bLac sens -5.7, RecA intein inh 51.9*, MazF activator 11.0, Rv3671c inh -11.9, TcdB inh 0.2 and GFP chromo cs >38.
`O=C(Nc1ccc(F)cc1)N1CCCCN2[C@H](CO)[C@@H](c3ccc(-c4ccccc4F)cc3)[C@H]2C1` gave TcdB inh 0.1.
For C[C@@H]1CN([C@H](C)CO)C(=O)Cc2cc(NS(=O)(=O)c3ccccc3)ccc2O[C@@H]1CN(C)Cc1ccc(C(=O)O)cc1 the results were TcdB inh -0.7.
`O=C(Nc1ccc(Cl)cc1)/C(=C/c1cccc(O)c1)c1nc2ccccc2s1` gave UGM FP inh 0.2, Mtb bLac sens 9.1, RecA intein inh 46.4*, MazF activator 12.7, Rv3671c inh -52.9, TcdB inh 1.7 and GFP chromo cs 20.6*.
`Cn1cnc([N+](=O)[O-])c1S(=O)(=O)c1cccc(Cl)c1` gave UGM FP inh 0.6, Mtb bLac sens 100.3, RecA intein inh 60.6*, MazF activator 5.6, Rv3671c inh -4.0, TcdB inh 1.9 and GFP chromo cs 26.9*.
`COC(=O)c1ccccc1OC(=O)c1ccc(Br)o1` gave UGM FP inh -0.8, Mtb bLac sens 82.6, RecA intein inh 38.4*, MazF activator -8.6, Rv3671c inh 9.2 and GFP chromo cs >38.
`O=C(CCN1CCCCC1)N[C@@H]1CC[C@H](CC(=O)N2CCC(Cc3ccccc3)CC2)O[C@H]1CO` gave TcdB inh 0.5.
For Cc1[nH]c2c(C)cccc2c1CC(=O)O the results were UGM FP inh -0.8, Mtb bLac sens 1.5, RecA intein inh -4.8, MazF activator 5.0, Rv3671c inh 1.4 and TcdB inh 0.2.
`O=C(NC(=S)Nc1ccc(N2CCOCC2)cc1)c1cccc(Cl)c1` gave UGM FP inh -0.2, Mtb bLac sens -2.0, RecA intein inh 0.4, MazF activator 4.6, Rv3671c inh 9.4 and TcdB inh 2.3.
Screening O=C(NC(=S)NNC(=O)c1ccccc1O)c1ccco1 returned UGM FP inh 2.5, Mtb bLac sens -2.4, RecA intein inh 36.3*, MazF activator -6.0, Rv3671c inh 24.8, TcdB inh 0.2 and GFP chromo cs >38.
Screening Cc1[nH]nc2c1C(Cc1ccccc1)C(C#N)=C(N)O2 (configuration not stated) returned UGM FP inh -3.2, Mtb bLac sens -4.6, RecA intein inh 26.8, MazF activator 3.1 and Rv3671c inh -3.6.
`Cc1nnc(Sc2cc(NCCCO)c([N+](=O)[O-])c3nonc23)s1` gave RecA intein inh 91.4*, MazF activator -10.6, TcdB inh -0.5 and GFP chromo cs 5.09*.
`COC(=O)[C@]12C[C@H](CC(=O)NCc3ccc(C)o3)C(=O)N(Cc3ccccc3)C1=C[C@H](C(C)(C)C)O[C@@H]2C` gave TcdB inh -2.4.
`CC1=NN(Cc2ccccc2)C(=O)C1C(c1ccccc1)C(C#N)C#N` (configuration not stated) gave UGM FP inh 2.0, Mtb bLac sens 5.9, RecA intein inh 87.5*, MazF activator -0.5, Rv3671c inh 1.5 and GFP chromo cs 8.7*.
For CC1=NN(Cc2ccccc2)C(=O)C1C(c1ccncc1)C(C#N)C#N (configuration not stated) the results were UGM FP inh -1.5, Mtb bLac sens -2.2, RecA intein inh 68.1*, MazF activator -3.8, Rv3671c inh 5.1, TcdB inh -1.7 and GFP chromo cs 17.7*.
`CCOC(=O)c1ccc(N=c2sc(C(=O)OC)cc(=O)n2Cc2ccco2)cc1` gave UGM FP inh -2.4, Mtb bLac sens -1.6, RecA intein inh 6.7, MazF activator 7.1, Rv3671c inh -8.7 and TcdB inh 0.4.
CC(C)c1ccc(/C=N/NC(=O)CC(=O)NC2CCCCC2)cc1 was read as UGM FP inh 0.6, Mtb bLac sens -4.7, RecA intein inh -5.7, MazF activator -1.6, Rv3671c inh -0.2 and TcdB inh 0.7.
For CS(=O)(=O)c1ncc(Cl)c(C(=O)Nc2ccc(N3CCOCC3)cc2)n1 the results were UGM FP inh -1.1, Mtb bLac sens 2.8, RecA intein inh 45.1*, MazF activator 4.7, Rv3671c inh -7.6 and GFP chromo cs 38*.
Screening CCOC(=O)c1nc(C)n(-c2ccc(Cl)cc2)n1 returned UGM FP inh 1.6, Mtb bLac sens -0.6, RecA intein inh 49.0*, MazF activator 0.4, Rv3671c inh -2.2 and GFP chromo cs >38.
`COc1ccc(C(=O)C2C(c3ccc(-c4ccccc4[N+](=O)[O-])o3)NC(=O)NC2(O)C(F)(F)F)cc1` (configuration not stated) gave UGM FP inh 3.6, Mtb bLac sens 4.5, RecA intein inh 64.5*, MazF activator 3.3, Rv3671c inh -57.9, TcdB inh 0.0 and GFP chromo cs 32.3*.
COc1ccccc1NC(=O)N[C@H]1CC[C@@H](CC(=O)N[C@H](C)c2ccccc2)O[C@H]1CO was read as TcdB inh -0.8.
CC(C)(C)NC(=O)C(c1cccs1)N(CC1CCCO1)C(=O)c1ccc(-c2ccccc2)[nH]1 (configuration not stated) was read as UGM FP inh 3.3, Mtb bLac sens -10.1, RecA intein inh 33.4*, MazF activator -7.2, Rv3671c inh -5.7 and GFP chromo cs >38.
`C[C@H]1CN([C@@H](C)CO)C(=O)c2cc(NS(=O)(=O)c3cn(C)cn3)ccc2O[C@@H]1CN(C)C(=O)Nc1cccc2ccccc12` gave TcdB inh -1.1.
For CC(=O)NC(c1ccccc1)c1cccnc1 (configuration not stated) the results were UGM FP inh 0.5, Mtb bLac sens -16.4, RecA intein inh -1.7, MazF activator -5.0 and Rv3671c inh 3.3.
